# Glioma ERSR ind – induces the endoplasmic reticulum stress response in human glioma cells; U87-MG GRP78 promoter luciferase reporter, 16 h; Potency, µM, for inactives: at the highest dose activation, usual class: activators; actives 0.02% (n = 420,000); AID 602332; note: potency is the fitted concentration of half-maximal effect; series mostly up to about 76 µM; % of control where 0% means no effect; nearly all actives have a fitted effect of over 35% in size
#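 Stably transfected U87-MG human glioma cells carrying a GRP78-based luminescent sensor were seeded at 1000 cells/well, pin-dosed with compounds and incubated 16 h. Luciferase reagent was then added, and end-point luminescence was read after 10 min at room temperature.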
# Akt phos inh – blocks phosphorylation of Akt | Neuro2A IGF-stimulated pAkt S473 HTRF, 20 min; active compounds read low | activity change, % for hits at 50 µM | actives 0.32% (n = 360,000); in the data active = activity change below about -80%; inconclusive = mostly about -51% to -80%; note: % is set by controls: 0 for no effect and ±100 for the full control effect
#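 Single-point screen (50 µM final compound) in Neuro2A cells stimulated 20 min with 6 nM IGF at 37 deg C. After lysis, Ser473-phosphorylated Akt read by HTRF (ex 330 nm, em 615/665 nm) as the 665/615 ratio.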
# CCT modulator – modulators of cytosolic chaperonin (CCT/TRiC) activity; purified chaperonin ATPase assay, HTRF ADP detection, 30 min; actives 0.3% (n = 360,000); AID 651819; activity change, % (test concentration not listed), hits read low; in the data active = activity change below about -30%; note: % is set by controls: 0 for no effect and ±100 for the full control effect
#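 We incubate TRiC, 40 or 20 nM final, with library compounds at 76 uM and 10 uM ATP for 30 min at 37 °C. ADP formed is detected with Transcreener HTRF reagents after 30 min at room temperature.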
# Mm-Cpn inhibitor – M. maripaludis TRiC chaperonin inhibition. purified Mm-Cpn ATPase, ADP Transcreener TR-FRET. Potency, µM (doses to about 76.9 µM), for inactives: at the highest dose activity, negative = inhibition, hits mostly inhibitors. actives 0.031% (n = 330,000). AID 504842; note: potency is the fitted concentration of half-maximal effect; % is set by controls: 0 for no effect and ±100 for the full control effect; nearly all actives have a fitted effect of over 80% in size
#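 Purified archaeal Mm-CPN (25nM final) preincubated 10 min at 37degC with compound, then 10uM ATP for 30 min at 37degC; ADP measured by HTRF Transcreener TR-FRET; buffer 30 mM TRIS pH 7.4, 100mM KCl, 5mM MgCl2, 1mM DTT.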
# GLS inhibitor – glutaminase GLS (human) inhibition | O94925 | GLS enzymatic activity, qHTS titration | Potency, µM (titrated, usually from 45.5 µM), without a hit: at the top dose activity change, negative = inhibition, actives largely listed as inhibitors | actives 0.21% (n = 410,000) | AID 624170; note: potency is the fitted concentration of half-maximal effect; % is set by controls: 0 for no effect and ±100 for the full control effect
#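 Two-point fluorescence kinetic (t0, 30 min RT) for hKGA; glutamate detected via glutamate oxidase–HRP–Amplex Red. Substrate: 1 mM L-glutamine solution; buffer 45 mM KH2PO4, pH 8.2.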
# IDH1 R132H inh – inhibitors of human mutant IDH1 R132H | actives 0.093% (n = 390,000) | IDH1-R132H enzyme, NADPH consumption, diaphorase/resazurin fluorescence | Potency, µM (top dose mostly 76.6 µM), for the others: at the highest dose activity change, negative = inhibition, most hits filed as inhibitors; note: potency is the fitted concentration of half-maximal effect; % is set by controls: 0 for no effect and ±100 for the full control effect; nearly all actives have a fitted effect of over 65% in size
# Target sequence (O75874 whole entry R132H, stated change not applied): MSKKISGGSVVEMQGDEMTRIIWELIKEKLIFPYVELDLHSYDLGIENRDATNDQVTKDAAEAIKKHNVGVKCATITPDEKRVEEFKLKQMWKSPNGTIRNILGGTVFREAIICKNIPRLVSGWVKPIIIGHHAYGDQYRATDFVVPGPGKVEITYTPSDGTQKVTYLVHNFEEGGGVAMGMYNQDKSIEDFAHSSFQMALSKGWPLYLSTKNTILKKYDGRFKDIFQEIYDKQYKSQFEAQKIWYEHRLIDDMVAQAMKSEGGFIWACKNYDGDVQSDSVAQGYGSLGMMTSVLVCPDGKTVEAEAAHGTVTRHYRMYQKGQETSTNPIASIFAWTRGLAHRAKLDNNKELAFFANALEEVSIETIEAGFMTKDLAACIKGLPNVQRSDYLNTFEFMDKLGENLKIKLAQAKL
#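 IDH1-R132H (0.5 ug/mL) preincubated 30 min with compound, then NADPH (0.016 mM) and alpha-KG (2 mM) added; 80 min at RT, pH 7.5. Remaining NADPH coupled via diaphorase/resazurin to fluorescence (540/590 nm); concentration-response curves normalized to no-enzyme control.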
# * marks the source's active call; other numbers are inactive results; i = inactive; u = inconclusive; x = not tested or not shown; [ ] = remark or other dose. Most compounds without a hit are left out; they make up all but 0.85% or so of the library. Unless noted, calls come from the whole dose curve; as a rule, active = well fitted curve in the direction sought with a large enough effect; inconclusive = small, poorly fitted or top-dose-only effect, or another doubt; inactive = no such curve, though single readings can be large; an effect the other way counts as inactive or inconclusive.
SMILES,Glioma ERSR ind,Akt phos inh,CCT modulator,Mm-Cpn inhibitor,GLS inhibitor,IDH1 R132H inh
COc1ccc(OC)c(NS(=O)(=O)c2ccc(N3CCCC3=O)cc2)c1,-5.3%,-115.4%*,1.4,1.3%,22.6%,2.0%
O=C(O)c1cccc(S(=O)(=O)Nc2ccc3oc(=O)sc3c2)c1,-4.8%,-113.8%*,-1.2,-2.1%,5.0%,0.3%
CC(=Nc1ccccc1)C1=C(O)C(Cc2ccc(O)cc2)NC1=O (configuration not stated),-2.7%,i,-68.1*,x,29.2%,2.0%
O=c1c2ccccc2c(C=NCCCN2CCOCC2)c(O)n1Cc1ccc2c(c1)OCO2,-0.9%,i,-37.9*,2.6%,1.6%,-3.2%
O=C(N/N=C/c1c[nH]c2ccccc12)c1cccs1,5.8%,i,-39.6*,2.9%,13.6%,0.0%
COc1ccc(/C=C/C(=O)NCC2Cc3cccc(-c4nc(C)cnc4C)c3O2)cc1OC (configuration not stated),-2.9%,x,x,x,x,x
COc1cc(/C=C/C(=O)OCC(=O)N2CCCc3ccccc32)ccc1O,-0.5%,i,0.5,-0.1%,10µM*,8.8%
COc1cc(OC)c(OC)cc1CN1CCOc2ccc(CN3CCN(C(C)=O)CC3)cc2C1,-4.6%,x,x,x,x,x
Cc1cccc(NCc2ccccc2O)c1,u,-100.9%*,-1.8,-0.7%,15.4%,3.0%
COc1ccc(-c2c(C(C)=O)c(C)nc3sc4c(c23)NC(c2ccccc2)NC4=O)cc1 (configuration not stated),-3.4%,-84.8%*,-20.0,2.2%,-2.4%,5.5%
O=C(O)c1ccc(CNCc2cccc(Oc3ccccc3)c2)cc1,-3.0%,i,-1.2,1.0%,11.3%,-7.8%
COC(=O)c1ccccc1C(=O)N1CCc2c(cnc(C)c2CNC(=O)c2ccccc2F)C1,-5.0%,x,x,x,x,x
O=C(CSc1nnc(Cc2cccs2)n1-c1ccccc1)NCc1ccc2c(c1)OCO2,-5.8%,-84.9%*,-1.0,2.4%,11.5%,1.8%
COc1ccccc1CCNc1ncnc2sc(C(=O)N3CCCC3)c(C)c12,-3.5%,x,x,x,x,x
O=C(Nc1ccc(Nc2ccccc2)cc1)c1cc([N+](=O)[O-])ccc1Cl,3.7%,i,-3.7,-0.5%,17.3%,-2.6%
COC(=O)C(O)(NC(=O)NC(C)=O)C(F)(F)F (configuration not stated),2.5%,i,-56.3*,-2.1%,5.1%,0.8%
Cc1cc(C(=O)Nc2cccc(-c3nc(CNC(=O)c4sc(C)nc4C)c(C)o3)c2)c(C)o1,-3.4%,x,x,x,x,x
COC(=O)c1ccc(NC(=S)NC2CCCCC2)cc1,2.1%,i,-1.6,2.1%,-3.5%,0.4%
Cc1c(C(=O)NCc2nccs2)cnn1-c1ncc2c(n1)-c1ccccc1CC2,1.6%,x,x,x,x,x
CCCCn1c(=O)c2ccccc2n2c(=S)[nH]nc12,-0.1%,i,0.1,-0.9%,12.6µM*,-1.6%
Cc1ccc(S(=O)(=O)N2CCN(C(=O)CN3CCCCC3)C2)cc1,-4.6%,-101.1%*,-2.5,1.1%,8.3%,14.5%
COc1cccc(Cc2nc3cccnc3n2C2CCN(C(=O)c3n[nH]c4c3CCCC4)CC2)c1,-2.3%,x,x,x,x,x
CC(C)CCn1nnnc1C(C(C)C)N1CCC(C(N)=O)CC1 (configuration not stated),-1.0%,-100.0%*,0.9,-0.5%,-12.4%,3.1%
CC1(C)CC(C(=O)N2CCOc3ccc(CN4CCC(Oc5cccnc5)CC4)cc3C2)CCO1 (configuration not stated),-5.0%,x,x,x,x,x
O=C1NC(c2ccccc2Cl)Nc2ccccc21 (configuration not stated),-5.0%,-111.2%*,-0.2,0.7%,-4.1%,-1.7%
SMILES,Glioma ERSR ind,Akt phos inh,CCT modulator,Mm-Cpn inhibitor,GLS inhibitor,IDH1 R132H inh
COc1ccccc1N1CCN(c2nc(CNC(=O)C3CCOC(C)(C)C3)nc3ccccc23)CC1 (configuration not stated),-4.4%,x,x,x,x,x
Oc1ccc(Nc2nc(-c3ccc(Cl)cc3)nc3ccccc23)cc1,-11.6%,x,x,x,16.7%,x
COc1cc(/C=C(\CCC(=O)O)c2nc3ccccc3s2)ccc1OCC(=O)Nc1c(Cl)cccc1Cl,-0.4%,i,-2.3,-5.6%,10µM*,-3.9%
O=C(c1ccc(=O)oc1)N1CCCc2ccccc21,-6.7%,i,0.0,-3.9%,15.8µM*,-0.6%
Cc1ccc(CSc2nnc(-c3ccc(NS(=O)(=O)c4ccccc4)cc3)o2)cc1,1.9%,i,-0.1,-2.1%,-0.5%,-7.3%
COc1ccc(NC(=O)CSc2ncnc3c2cnn3CCc2ccccc2)cc1,0.7%,-132.1%*,-3.8,-0.6%,9.2%,6.6%
CCCc1c(C(=O)N/N=C/c2c[nH]c3ccccc23)nnn1-c1nonc1N,-1.9%,i,0.4,x,4.6%,-6.8%
CC(=O)N(C1=C(Cl)C(=O)c2ccccc2C1=O)C1CCCCC1,-12.8%,i,3.9,-2.0%,6.31µM*,33.6%
Clc1cccc(-n2cc(-c3ccccc3)c3c(NC4CCCC4)ncnc32)c1,-3.9%,x,x,x,2.5%,-7.3%
Cc1cnc(C)c(-c2cc(F)cc3c2OC(CNC(=O)c2cc(Cl)ccc2F)C3)n1 (configuration not stated),-3.4%,x,x,x,x,x
COC(=O)[C@@H]1CCCN1Cc1ccc2c(c1)CN(Cc1nccs1)CCO2,-6.5%,x,x,x,x,x
COC(=O)c1c(-c2ccc(SC)cc2)sc2ccccc12,9.8%,i,1.2,u,2.2%,-0.2%
CCOc1c(C)cnc2c1c(=O)n(Cc1ccccc1Cl)c(=O)n2C,-4.0%,i,-4.3,-15.1%,-0.6%,4.8%
O=C(CCCCCn1c(=S)[nH]c2ccc(N3CCOCC3)cc2c1=O)NCc1cccc(Cl)c1,-3.7%,i,-50.4*,0.5%,1.2%,2.4%
CCn1c(-c2cccnc2)nc2cc(NC(=O)COC)cc(C(=O)N3CC[C@@H]4CCCC[C@H]4C3)c21,-3.4%,x,x,x,x,x
COc1cccc(-n2c(SC)nnc2C2CCN(Cc3nc4ccccc4s3)CC2)c1,-3.5%,x,x,x,x,x
Cc1ccc(N(C(=O)c2csnn2)C(C(=O)NC2CCCCC2)c2ccccn2)c(C)c1 (configuration not stated),-2.2%,i,-31.7*,-0.2%,0.1%,-2.5%
Cc1ccc(CN2CC(C(=O)N3CCN(c4ccccc4O)CC3)CC2=O)cc1 (configuration not stated),0.0%,i,-2.5,1.8%,7.08µM*,4.1%
